DT40 TDP1 no CPT: qHTS for Inhibitors of human tyrosyl-DNA phosphodiesterase 1 (TDP1): qHTS in cells in absence of CPT; DT40 Tdp1-/- hTDP1 cells, no CPT, ATP luminescence, 48 h; actives 15% (n = 420,000); Potency, µM (highest dose often 46.2 µM), for inactives: at the highest dose activity change, negative = growth inhibition, usual class: inhibitors; note: potency is the fitted concentration of half-maximal effect; nearly all actives have a fitted effect of over 55% in size
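DT40 Tdp1-/-;hTDP1 cells, no CPT (DMSO vehicle only), 400 cells/well; compounds pin-transferred; ≥48 hr, 37 °C; CellTiter-Glo 30 min RT dark, luminescence read.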
TDP1 cell CPT: DT40-hTDP1 cell growth loss with CPT; actives 12% (n = 420,000); AID 686979; chicken DT40 Tdp1-/-;hTDP1 cells + 20 nM CPT, ATP luminescence, 48 h; Potency, µM (highest dose often 46.2 µM), without a hit: at the highest dose activity change, negative = growth inhibition, usual class: inhibitors; note: potency is the fitted concentration of half-maximal effect; nearly all actives have a fitted effect of over 55% in size
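Cell growth measured by CellTiter-Glo luminescence after a minimum 48 h, 37 C compound exposure with 20 nM CPT in Tdp1-knockout DT40 cells stably expressing hTDP1, seeded 400/well; qHTS titration format.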
IL1B secr inh: inflammasome signaling inhibition, IL-1 beta readout; THP-1 LPS/ATP IL-1B secretion, AlphaLISA, 16 h; hits give low values; activity change, % at 57.5 µM; actives 4.7% (n = 360,000); AID 743279; in the data active = activity change below about -50%; inconclusive = mostly about -30% to -49%
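THP-1 cells pretreated 1 hr with compounds (up to 57.5 uM final), then stimulated with LPS (250 ng/mL final) plus ATP (1.25 mM final); secreted IL-1B measured by AlphaLISA after 16 hr, decreased signal indicating inhibition.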
HT1080NT lethal: kills 2HG-producing HT-1080-NT fibrosarcoma cells; HT-1080-NT fibrosarcoma viability, CellTiter-Glo ATP luminescence, 48 h; Potency, µM (doses to about 46.1 µM), for the others: at the top dose activity, negative = less viability, actives largely listed as cytotoxic; actives 1.6% (n = 360,000);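 note: NT is the 2HG producing partner of a matched IDH1 knockdown line; potency is the fitted concentration of half-maximal effect; 0% = DMSO-treated cells and -100% = media-only wells without cells; nearly all actives have a fitted effect of over 55% in size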
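Toxicity toward the 2HG-producing NT line was scored as %Activity, normalised to DMSO and no-cell wells, from CellTiter-Glo luminescence after 48 hours' treatment.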
HT1080 IDH1KD tx: toxicity to HT-1080 IDH1 knockdown cells (counter line); Potency, µM (doses to about 46.1 µM), for inactives: at the top dose activity, negative = toxicity, usual class: cytotoxic; HT-1080 IDH1 knockdown viability, ATP luminescence, 48 h; actives 2% (n = 360,000);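 note: potency is the fitted concentration of half-maximal effect; 0% = DMSO wells and -100% = cell-free medium wells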
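% activity derives from luminescence (CellTiter-Glo), normalised to DMSO and no-cell wells. HT-1080-IDH1KD cells, 750/well, had 48 h compound exposure at 37 °C.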
Starred values were filed as active, the others as inactive; ? = inconclusive; . = not tested or not shown. This is a sample that favours compounds with a hit; in the whole collection about 19% have one here. Unless noted, calls come from the whole dose curve; as a rule, active = well fitted curve in the direction sought with a large enough effect; inconclusive = small, poorly fitted or top-dose-only effect, or another doubt; inactive = no such curve, though single readings can be large; an effect the other way counts as inactive or inconclusive. Unless noted, % is set by controls: 0 for no effect and ±100 for the full control effect.

SMILES	DT40 TDP1 no CPT	TDP1 cell CPT	IL1B secr inh	HT1080NT lethal	HT1080 IDH1KD tx
O=C(Nc1ccc(S(=O)(=O)N2CCOCC2)cc1)c1ccc([N+](=O)[O-])o1	2.59µM*	1.03µM*	-99.8*	18.4µM*	8.2µM*
C=CCn1c(C)cc(C(=O)CSc2nnc(Cc3ccccc3)o2)c1C	-15.9%	-2.3%	6.6	19.0%	17.7%
O=C(Nc1c(C(=O)Nc2cccc3ccccc23)cnn1-c1ccccc1)c1ccco1	?	?	-3.1	-8.4%	-0.4%
CCOC(=O)C1CCCN(C2=NC(=O)/C(=C/c3ccc(N(C)C)cc3)S2)C1 (stereo not drawn)	?	?	-83.1*	-10.2%	?
CNS(=O)(=O)c1cc2c3c(cccc3c1)C(=O)NC2=O	23.1µM*	18.4µM*	-9.7	-2.2%	-7.7%
C[C@H](CO)N1C[C@H](C)[C@@H](CN(C)Cc2ccncc2)Oc2c(NC(=O)C3CCCCC3)cccc2C1=O	?	?	-2.7	-2.7%	-0.5%
Cc1ccc(C)c(OCC(=O)NC2CCCCCC2)c1	?	-28.4%	-65.5*	-11.7%	-23.9%
CN(C(=O)COC(=O)c1ccccc1OCc1ccc(Cl)cc1)c1c(N)n(Cc2ccccc2)c(=O)[nH]c1=O	?	?	22.3	-29.6%	-3.7%
CC(C)(C)S(=O)N1Cc2cc(C(=O)NCC(F)(F)F)nc(-c3cccc(-c4cccc(F)c4)c3)c2[C@@H]1CCO (stereo partly drawn)	18.4µM*	18.4µM*	-2.2	?	20.6µM*
NS(=O)(=O)c1ccc(CCNC(=O)C2COc3ccccc3C2)cc1 (stereo not drawn)	?	0.0%	.	.	.
Cn1nc(-c2ccc(N3CCOCC3)c(NS(=O)(=O)c3ccc(Cl)cc3)c2)c2ccccc2c1=O	25.9µM*	18.4µM*	8.6	?	18.4µM*
CC1CN(C(=S)SCC(=O)c2ccc([N+](=O)[O-])cc2)CC(C)O1 (stereo not drawn)	5.17µM*	2.59µM*	-22.9	-13.2%	-2.8%
COc1cccc(CNc2ccc3[nH]c(=O)[nH]c3c2)c1OCc1ccccc1F	-27.4%	?	-22.7	-5.4%	-3.1%
O=C(Nc1ccccc1O)c1nc(Cl)ccc1Cl	-0.3%	7.1%	61.5	-13.6%	-16.0%
CCN1C(=O)[C@H]2[C@@H](c3ccc(SC4CCCCC4)cc3)N[C@@](CC(C)C)(C(=O)OC)[C@H]2C1=O	20.6µM*	?	-23.2	-25.4%	3.0%
CCCc1nc(SCc2ccccn2)c2c(=O)n(C)c(=O)n(C)c2n1	?	?	58.4	-0.3%	-2.0%
C(=C\c1ccccc1)/CN1CCN(C(CCc2ccccc2)c2nnnn2C2CCCCC2)CC1 (stereo not drawn)	?	?	-21.7	?	?
O=C(NCc1cccnc1)c1cc(C2CCCCN2S(=O)(=O)c2ccc(F)cc2F)on1 (stereo not drawn)	?	?	37.7	3.6%	-5.7%
O=S(=O)(Nc1ccc2c(c1)nc1n2CCN(Cc2ccccc2)C1)c1ccccc1	23.1µM*	23.1µM*	-1.3	-10.3%	-22.6%
CCOC(=O)CC1C(=O)NCCN1C(=S)NC(=O)c1ccc(C)c(Br)c1 (stereo not drawn)	5.17µM*	5.8µM*	-16.0	1.2%	5.8%
CC(C)CN(C(=O)COC(=O)c1cnc(Cl)c(Cl)c1)c1c(N)n(Cc2ccccc2)c(=O)[nH]c1=O	-10.4%	-23.6%	-96.4*	-1.9%	-5.9%
Cc1ccc(C(=O)NCC(c2ccco2)N2CCc3ccccc32)cc1C (stereo not drawn)	16.4µM*	20.6µM*	-11.7	-14.1%	-26.9%
Cc1ccc(OCC(=O)c2cc(C)c(C)cc2C)c([N+](=O)[O-])n1	8.2µM*	3.66µM*	35.9	?	?
O=C(c1ccc2c(c1)OCCO2)N(Cc1cccnc1)c1nc2c(Cl)cccc2s1	23.1µM*	?	.	.	.
c1ccc(CNc2nc(-c3cccnc3)nc3ccccc23)cc1	?	?	-11.1	-0.9%	7.9%
SMILES	DT40 TDP1 no CPT	TDP1 cell CPT	IL1B secr inh	HT1080NT lethal	HT1080 IDH1KD tx
CCc1cccc(NC(=O)c2cccc3c2C(=O)N(CC2CCCO2)C3)c1 (stereo not drawn)	?	?	-24.4	-2.4%	1.3%
Cc1ccc(C)c(N2CCN(C(=O)CCn3c(=O)[nH]c4ccccc4c3=O)CC2)c1	11.6µM*	16.4µM*	.	.	.
CCN(CC)S(=O)(=O)c1cccc(C(=O)N/N=C/c2ccc(O)c(O)c2O)c1	16.4µM*	14.6µM*	34.5	?	?
Cc1ccc(C)c(NC(=S)NNC(=O)c2sccc2C)c1	-11.3%	-8.6%	17.5	8.91µM*	?
CCOC(=O)N/N=C\c1ccccc1OC/C=C/c1ccccc1	?	?	-10.9	?	?
O=C(O)CNC(=O)c1ccc(NC(=O)/C(=C/c2cccc([N+](=O)[O-])c2)NC(=O)c2ccco2)cc1	-7.2%	-6.7%	-6.3	10.3%	-2.7%
O=S1(=O)CCOC[C@H](CC2CCCCC2)N1Cc1ccc(Cl)cc1	3.55µM*	2.82µM*	10.5	-3.2%	-0.9%
COc1ccc(C2C(C#N)=C(N)N(c3ccccc3)C3=C2C(=O)CCC3)cc1Cn1cc([N+](=O)[O-])cn1 (stereo not drawn)	?	?	-74.4*	?	?
Cc1ccc(-c2cc(-c3ccc(C)cc3O)[nH]n2)cc1	?	5.4%	13.8	-4.4%	3.0%
CCN1C(=O)[C@@H]2[C@@H](c3ccc(-c4ccc(Cl)c(Cl)c4)cc3)N3CCCC[C@@]3(C(=O)OC)[C@@H]2C1=O	16.4µM*	18.4µM*	-3.1	10.5%	3.1%
NC(c1ccccc1)c1csc(Nc2ccc(C(F)(F)F)cn2)n1 (stereo not drawn)	13µM*	?	?	?	?
COc1ccc(CNC(=O)c2cc3cc(S(=O)(=O)N4CCCCC4)ccc3n2C)c(OC)c1	?	-24.9%	.	.	.
CN(C)C(=O)NC1c2ccccc2-c2ccccc21	14.0%	-1.8%	0.0	3.1%	6.0%
Cn1c(=O)c2c(c3ccccc31)OC(=O)CC2c1ccccc1 (stereo not drawn)	-7.8%	-3.3%	.	.	.
CC(=O)c1c(C)oc2ccc(NS(=O)(=O)c3cccs3)cc12	?	?	0.0	-17.0%	-6.2%
COc1ccc(CNC(=O)c2ccc3nc(CCc4ccccc4)oc3c2)c(OC)c1	?	-19.4%	.	.	.
CCCNC(=O)Cn1nc(-c2ccc(OC)cc2)c2cnc3ccc(F)cc3c21	-17.3%	-27.8%	.	.	.

Source: PubChem (National Center for Advancing Translational Sciences (NCATS))
